# Test results taken from the supplement of paper PMC11482750.
# ± gives the standard deviation of the averaged measurements.
# Compound: C=CCN=C=S [allyl isothiocyanate]
# Assay: control-subtracted net OSN firing rate; higher = stronger neuronal activation
# Conditions: odorant dilution (vol/vol): 1/100
# Outline: (§1)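 Values are replicate means from single sensillum recordings of palp or antennal olfactory sensory neurons. Recordings used 1–5-day-old fed female flies, either Scaptomyza species or D. melanogaster wild-type, mutant or at1 empty-neuron lines carrying Or42a homologs, stimulated with 1 s pulses of odorant (1:100 vol/vol in mineral oil or dimethyl sulfoxide, 20 μl on filter paper) into 16 ml/min filtered air. Spikes in a 0.5 s window beginning 0.2 s after onset were background-subtracted, doubled and corrected for solvent.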
row,Target,control-subtracted net OSN firing rate [spikes/s]
1,S. hsui pb1b-like,-15 ± 6.4
2,S. flava pb2a-like,-1.67 ± 6.9
3,S. flava pb1a-like,123 ± 14
4,S. montana pb1a-like,126 ± 16
5,Canton-S (D. melanogaster) pb3a,7.56 ± 4.9
6,S. flava pb2b-like,-0.333 ± 12
7,"Or67dGal4, UAS-Dmel Or42a at1",94.3 ± 58
8,"Or67dGal4, UAS-Sfla Or42a4 at1",131 ± 22
9,S. flava pb1b-like,-21 ± 16
10,S. pallida pb1a-like,109 ± 21
11,S. montana pb3a-like,9.67 ± 6.5
12,"Or67dGal4, UAS-Sfla Or42a3 at1",127 ± 27
13,"Or67dGal4, UAS-Spal Or42a at1",201 ± 39
14,Canton-S (D. melanogaster) pb1b,-8.93 ± 11
15,S. pallida pb3b-like,-5.67 ± 14
16,S. hsui pb1a-like,124 ± 17
17,S. hsui pb3b-like,-2.67 ± 4.5
18,S. flava pb3a-like,6 ± 8.3

row,Target,control-subtracted net OSN firing rate [spikes/s]
1,Canton-S (D. melanogaster) pb1a,134 ± 36
2,"Or67dGal4, UAS-Sfla Or42a2 at1",39.7 ± 29
3,S. pallida pb1b-like,-11 ± 11
4,S. hsui pb2b-like,0.667 ± 4.1
5,Canton-S (D. melanogaster) pb2a,1.69 ± 6.9
6,S. hsui pb2a-like,-2 ± 4.7
7,Canton-S (D. melanogaster) pb2b,-1.54 ± 9
8,S. flava pb3b-like,2 ± 14
9,S. pallida pb2b-like,2.33 ± 5.3
10,S. montana pb2a-like,0.667 ± 4.1
11,S. montana pb1b-like,-19 ± 14
12,Canton-S (D. melanogaster) pb3b,-3.33 ± 8.2
13,S. montana pb3b-like,3 ± 7.9
14,S. montana pb2b-like,2 ± 4.2
15,S. pallida pb2a-like,9 ± 9.5
16,S. hsui pb3a-like,0 ± 12
17,S. pallida pb3a-like,-6.33 ± 7

# Compound: CC(C)CN=C=S [isobutyl isothiocyanate]
# Assay: as above
# Conditions: odorant dilution (vol/vol): 1/100
# Outline: as §1
row,Target,control-subtracted net OSN firing rate [spikes/s]
1,S. hsui pb1b-like,-3.33 ± 8.7
2,S. flava pb2a-like,0.667 ± 5.8
3,S. flava pb1a-like,107 ± 32
4,S. montana pb1a-like,110 ± 18
5,Canton-S (D. melanogaster) pb3a,1.5 ± 6
6,S. flava pb2b-like,-4.33 ± 14
7,"Or67dGal4, UAS-Dmel Or42a at1",5.33 ± 7.7
8,"Or67dGal4, UAS-Sfla Or42a4 at1",87 ± 27
9,S. flava pb1b-like,-26.3 ± 24
10,S. pallida pb1a-like,26 ± 12
11,S. montana pb3a-like,5 ± 8.5
12,"Or67dGal4, UAS-Sfla Or42a3 at1",77.7 ± 25
13,"Or67dGal4, UAS-Spal Or42a at1",42.2 ± 14
14,Canton-S (D. melanogaster) pb1b,1.33 ± 9.2
15,S. pallida pb3b-like,-4 ± 7.9
16,S. hsui pb1a-like,10 ± 5.1
17,S. hsui pb3b-like,-1.33 ± 3.9
18,S. flava pb3a-like,4.67 ± 6.8

row,Target,control-subtracted net OSN firing rate [spikes/s]
1,Canton-S (D. melanogaster) pb1a,0.222 ± 8.7
2,"Or67dGal4, UAS-Sfla Or42a2 at1",-2 ± 3.1
3,S. pallida pb1b-like,-8.67 ± 14
4,S. hsui pb2b-like,7 ± 8.2
5,Canton-S (D. melanogaster) pb2a,1.43 ± 7.3
6,S. hsui pb2a-like,2 ± 7.3
7,Canton-S (D. melanogaster) pb2b,-0.286 ± 8.4
8,S. flava pb3b-like,-3.67 ± 24
9,S. pallida pb2b-like,6 ± 4
10,S. montana pb2a-like,1.67 ± 4.5
11,S. montana pb1b-like,-18 ± 11
12,Canton-S (D. melanogaster) pb3b,-1.5 ± 9.8
13,S. montana pb3b-like,-0.667 ± 7.8
14,S. montana pb2b-like,3.67 ± 5.3
15,S. pallida pb2a-like,5.33 ± 6.4
16,S. hsui pb3a-like,-4.33 ± 7.9
17,S. pallida pb3a-like,-5.67 ± 5.8

# Compound: CCC(C)N=C=S [sec-butyl isothiocyanate]
# Assay: as above
# Conditions: odorant dilution (vol/vol): 1/100
# Outline: as §1
row,Target,control-subtracted net OSN firing rate [spikes/s]
1,S. hsui pb1b-like,4.33 ± 7.4
2,S. flava pb2a-like,3 ± 7.8
3,S. flava pb1a-like,30.3 ± 26
4,S. montana pb1a-like,48.3 ± 20
5,Canton-S (D. melanogaster) pb3a,3.67 ± 8
6,S. flava pb2b-like,-0.333 ± 6.4
7,"Or67dGal4, UAS-Dmel Or42a at1",4.33 ± 11
8,"Or67dGal4, UAS-Sfla Or42a4 at1",29.7 ± 21
9,S. flava pb1b-like,-2.33 ± 32
10,S. pallida pb1a-like,17.3 ± 13
11,S. montana pb3a-like,1 ± 7.9
12,"Or67dGal4, UAS-Sfla Or42a3 at1",29.4 ± 17
13,"Or67dGal4, UAS-Spal Or42a at1",22.8 ± 9.7
14,Canton-S (D. melanogaster) pb1b,-0.667 ± 9.4
15,S. pallida pb3b-like,5.33 ± 17
16,S. hsui pb1a-like,8.67 ± 7.3
17,S. hsui pb3b-like,-3 ± 1.7
18,S. flava pb3a-like,0.333 ± 11

row,Target,control-subtracted net OSN firing rate [spikes/s]
1,Canton-S (D. melanogaster) pb1a,3.56 ± 4.9
2,"Or67dGal4, UAS-Sfla Or42a2 at1",-1.71 ± 6.6
3,S. pallida pb1b-like,-1 ± 13
4,S. hsui pb2b-like,5.33 ± 6.3
5,Canton-S (D. melanogaster) pb2a,5.43 ± 6.9
6,S. hsui pb2a-like,2 ± 4.7
7,Canton-S (D. melanogaster) pb2b,0.571 ± 8.4
8,S. flava pb3b-like,-3.33 ± 16
9,S. pallida pb2b-like,8.33 ± 3.4
10,S. montana pb2a-like,3 ± 10
11,S. montana pb1b-like,-8.33 ± 9.7
12,Canton-S (D. melanogaster) pb3b,1.33 ± 7
13,S. montana pb3b-like,3.67 ± 6.9
14,S. montana pb2b-like,4.33 ± 6.2
15,S. pallida pb2a-like,10.7 ± 9.5
16,S. hsui pb3a-like,-2 ± 10
17,S. pallida pb3a-like,-5 ± 14
